From PubChem BioAssay
RORg inh – ROR gamma (mouse) transcription inhibition; P51450; Drosophila S2 Gal4-RORgamma UAS-luciferase reporter, 20 h; Potency, µM (series often up to 53.6 µM), inactives show at the top dose activity change, negative = inhibition, actives largely listed as inhibitors; actives 5.4% (n = 310,000); AID 2551; note: potency is the fitted concentration of half-maximal effect; nearly all actives have a fitted effect of over 60% in size
Target sequence (P51450 whole entry, looked up, the tested form may be a part): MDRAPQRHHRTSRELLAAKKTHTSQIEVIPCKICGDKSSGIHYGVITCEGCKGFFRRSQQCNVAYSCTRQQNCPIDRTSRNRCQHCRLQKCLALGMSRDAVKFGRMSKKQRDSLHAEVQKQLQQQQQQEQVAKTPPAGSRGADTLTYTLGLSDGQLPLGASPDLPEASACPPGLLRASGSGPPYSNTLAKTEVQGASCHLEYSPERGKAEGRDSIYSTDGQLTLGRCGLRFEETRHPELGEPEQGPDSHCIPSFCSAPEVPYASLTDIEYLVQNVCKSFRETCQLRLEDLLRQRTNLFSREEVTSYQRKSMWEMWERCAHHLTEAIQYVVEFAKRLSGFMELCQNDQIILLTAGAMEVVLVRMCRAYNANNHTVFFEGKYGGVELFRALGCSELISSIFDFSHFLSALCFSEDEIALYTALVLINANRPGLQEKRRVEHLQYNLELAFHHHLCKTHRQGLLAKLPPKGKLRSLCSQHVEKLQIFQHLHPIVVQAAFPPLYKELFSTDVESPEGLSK
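Stable Schneider cell line, Gal4 DNA-binding domain fused to ROR gamma, UAS-luciferase. Cmpd 1 hr RT → CuSO4 700 uM final → 20 hr RT → luciferase reagent 10 min → luminescence.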
ELG1 repair inh – ELG1-dependent DNA repair inhibition. HEK293T ELG1-luciferase reporter, luminescence, 16 h; DNA damage induced by 5-fluorouridine. Potency, µM (top dose mostly 46.1 µM), for inactives: at the top dose activity change, negative = inhibition, hits mostly inhibitors. actives 2.3% (n = 330,000). AID 504467; note: potency is the fitted concentration of half-maximal effect; nearly all actives have a fitted effect of over 55% in size
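Luminescence from the luciferase reporter, measured 30 min after ONE-Glo reagent at room temperature, was the read-out. Beforehand, 2,000 cells per well were exposed for 16 hr at 37 °C to 5-fluorouridine together with compound or vehicle.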
IL-1B inflam inh – inflammasome signaling inhibition, IL-1 beta readout; AID 743279; actives 4.7% (n = 360,000); activity change, % at 57.5 µM; THP-1 LPS/ATP IL-1B secretion, AlphaLISA, 16 h; active compounds read low; in the data active = activity change below about -50%; inconclusive = mostly about -30% to -49%
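THP-1 cells pretreated 1 hr with compounds (up to 57.5 uM final), then stimulated with LPS (250 ng/mL final) plus ATP (1.25 mM final); secreted IL-1B measured by AlphaLISA after 16 hr, decreased signal indicating inhibition.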
TDP1 cell CPT – DT40-hTDP1 cell growth loss with CPT. chicken DT40 Tdp1-/-;hTDP1 cells + 20 nM CPT, ATP luminescence, 48 h. Potency, µM (highest dose often 46.2 µM), inactives show at the highest dose activity change, negative = growth inhibition, actives largely listed as inhibitors. actives 12% (n = 420,000). AID 686979; note: potency is the fitted concentration of half-maximal effect; nearly all actives have a fitted effect of over 55% in size
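Chicken DT40 Tdp1-/- cells complemented with human TDP1, 400 cells/well, exposed to compounds plus 20 nM camptothecin for at least 48 h at 37 C; viability read as ATP content by CellTiter-Glo luminescence.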
TDP1 cell noCPT – qHTS for Inhibitors of human tyrosyl-DNA phosphodiesterase 1 (TDP1): qHTS in cells in absence of CPT; AID 686978, 2013; Potency, µM (series often up to 46.2 µM), without a hit: at the highest dose activity change, negative = growth inhibition, most hits filed as inhibitors; actives 15% (n = 420,000); DT40 Tdp1-/- hTDP1 cells, no CPT, ATP luminescence, 48 h; note: potency is the fitted concentration of half-maximal effect; nearly all actives have a fitted effect of over 55% in size
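Seeded 400 DT40-hTDP1 cells/well (vehicle DMSO, no 20 nM CPT); pinned compounds; ≥48 hr at 37 °C; CellTiter-Glo luminescence as viability measure.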
VP16 counter – inhibits Gal4-VP16 luciferase reporter, ROR gamma counter-screen; Drosophila S2 Gal4-VP16 UAS-luciferase, luminescence, 20 h; actives 3.5% (n = 310,000); Potency, µM (highest dose often 53.6 µM), for the others: at the highest dose activity, negative = inhibition, usual class: inhibitors;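 note: Gal4-VP16 expression switched on by copper sulfate through the metallothionein promoter; potency is the fitted concentration of half-maximal effect; nearly all actives have a fitted effect of over 50% in size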
Numbers without * were called inactive; [ ] = remark or other dose. Compounds with a hit are over-represented: about 21% of the library has one in this group of screens. Unless noted, calls come from the whole dose curve; as a rule, active = well fitted curve in the direction sought with a large enough effect; inconclusive = small, poorly fitted or top-dose-only effect, or another doubt; inactive = no such curve, though single readings can be large; an effect the other way counts as inactive or inconclusive. % is set by controls: 0 for no effect and ±100 for the full control effect.

CCSc1ncc(Cl)c(C(=O)Nc2ccccc2)n1 was read as RORg inh 27.3%, ELG1 repair inh -3.5%, IL-1B inflam inh 18.6, TDP1 cell CPT -27.5%, TDP1 cell noCPT -17.1% and VP16 counter -13.4%.
CC1Cc2c(-c3ccccc3)nc3c(c2CO1)CN(CCOc1ccccc1)CC3 (stereo not drawn) was read as RORg inh 4.7%[10 µM] and VP16 counter -1.6%[10 µM].
O=[N+]([O-])c1ccc(N2CCN(S(=O)(=O)c3ccccc3)CC2)cc1NCCN1CCOCC1 was read as RORg inh inconclusive, ELG1 repair inh 25.9µM*, IL-1B inflam inh -5.6, TDP1 cell CPT inconclusive, TDP1 cell noCPT inconclusive and VP16 counter -8.0%.
COc1ccccc1-c1cccc2nccn12 was read as IL-1B inflam inh -0.8, TDP1 cell CPT inconclusive and TDP1 cell noCPT -14.9%.
Screening FC(F)(F)c1cccc(NC(=S)NNC(=S)NCc2ccccc2)c1 returned RORg inh inconclusive, ELG1 repair inh inconclusive, IL-1B inflam inh -15.4, TDP1 cell CPT inconclusive, TDP1 cell noCPT 25.9µM* and VP16 counter inconclusive.
`CN(C(=O)COC(=O)Cc1c(F)cccc1Cl)c1c(N)n(Cc2ccccc2)c(=O)[nH]c1=O` gave ELG1 repair inh 11.1%, IL-1B inflam inh 11.2, TDP1 cell CPT inconclusive and TDP1 cell noCPT 1.7%.
O=C(c1ccccc1)N1CCC(c2nc(-c3ccc(S(=O)(=O)NCC4CCCO4)cc3)no2)CC1 (stereo not drawn) was read as RORg inh -43.4%, ELG1 repair inh inconclusive, IL-1B inflam inh -72.0*, TDP1 cell CPT 10.3µM*, TDP1 cell noCPT 10µM* and VP16 counter 8.91µM*.
CN(C)c1ccc(/C=N/NC(=O)CNC(=O)c2ccc3c(c2)OCCO3)cc1 was read as RORg inh 5.3%, ELG1 repair inh -6.9%, IL-1B inflam inh 23.5, TDP1 cell CPT -8.3%, TDP1 cell noCPT 11.0% and VP16 counter -18.6%.
`C/C=C/C1=CC(=O)C[C@H](c2ccc(OC)c(OC)c2)C1` gave ELG1 repair inh -21.1%, IL-1B inflam inh -97.5*, TDP1 cell CPT inconclusive and TDP1 cell noCPT inconclusive.
`COc1ccc(CNC(=O)C(C)OC(=O)CO/N=C(\C)c2ccc3c(c2)OCO3)cc1` (stereo not drawn) gave ELG1 repair inh 10.1%, IL-1B inflam inh 0.6, TDP1 cell CPT -6.7% and TDP1 cell noCPT -9.2%.
Screening O=C1[C@H]2[C@H]3[C@H](O)[C@H](O)C/C(=N/OC[C@@H](O)COCc4ccco4)[C@@H]3CC[C@@H]2C(=O)N1c1cccc(Oc2ccccc2)c1 returned RORg inh -5.9%[10 µM] and VP16 counter 1.4%[10 µM].
Screening COc1cc(NC(=O)CN2C(=O)C(C)N(c3ccc(C)cc3)C2=O)cc(OC)c1 (stereo not drawn) returned ELG1 repair inh -6.0%, IL-1B inflam inh -10.3, TDP1 cell CPT -7.7% and TDP1 cell noCPT -12.0%.
`COc1ccc(C(O)c2nc(-c3ccc(OC)c(OC)c3)cs2)cc1` (stereo not drawn) gave IL-1B inflam inh -2.4, TDP1 cell CPT 13µM* and TDP1 cell noCPT 18.4µM*.
For O=C(Cn1ncc(Cl)c(Cl)c1=O)NCC1CCCCC1 the results were RORg inh inconclusive, ELG1 repair inh 18.4µM*, IL-1B inflam inh -102.9*, TDP1 cell CPT 2.59µM*, TDP1 cell noCPT 1.84µM* and VP16 counter inconclusive.
For O=S(=O)(c1ccc(F)cc1)N1CCN(CCc2ccccc2)CC1 the results were RORg inh 1.0%, ELG1 repair inh inconclusive, IL-1B inflam inh -15.8, TDP1 cell CPT -4.1%, TDP1 cell noCPT -25.3% and VP16 counter 1.9%.
CC(=O)c1cccc(S(=O)(=O)Nc2cc(C(F)(F)F)ccc2N2CCOCC2)c1 was read as ELG1 repair inh 13.0%, IL-1B inflam inh 0.0, TDP1 cell CPT -9.8% and TDP1 cell noCPT -8.9%.
Screening Nc1cccc(Nc2nc(OC(C(F)(F)F)C(F)(F)F)nc(OC(C(F)(F)F)C(F)(F)F)n2)c1 returned RORg inh inconclusive, ELG1 repair inh inconclusive, IL-1B inflam inh -89.3*, TDP1 cell CPT 20.6µM*, TDP1 cell noCPT 23.1µM* and VP16 counter -24.5%.
Screening CCCCn1c(SCC(=O)c2ccc3c(c2)OCCO3)nnc1-c1ccoc1C returned RORg inh 8.0%, ELG1 repair inh -2.7%, IL-1B inflam inh -96.1*, TDP1 cell CPT inconclusive, TDP1 cell noCPT inconclusive and VP16 counter 15.3%.
For Cc1cc(-c2nnc(CCC(=O)NCc3cc(F)cc(C(F)(F)F)c3)o2)no1 the results were RORg inh inconclusive, ELG1 repair inh inconclusive, IL-1B inflam inh 0.1, TDP1 cell CPT -14.2%, TDP1 cell noCPT -0.7% and VP16 counter 19.8%.
Screening O=C(NC(=S)Nc1ccc(CN2CCOCC2)cc1)c1cc2ccccc2o1 returned RORg inh 10.3%, ELG1 repair inh inconclusive, IL-1B inflam inh -6.0, TDP1 cell CPT inconclusive, TDP1 cell noCPT -8.8% and VP16 counter -11.9%.
CCCc1cc(-c2[nH]ncc2-c2ccc3c(c2)OCCCO3)c(O)cc1OC was read as RORg inh 3.55µM*, ELG1 repair inh inconclusive and VP16 counter inconclusive.
`O=C(NC(=S)N1CCN(c2nc(-c3ccccc3)cs2)CC1)c1cccnc1` gave RORg inh 0.112µM*, ELG1 repair inh 12.8%, IL-1B inflam inh 0.0, TDP1 cell CPT inconclusive, TDP1 cell noCPT inconclusive and VP16 counter 0.0079µM*.
For O=C(Nc1ccc(S(=O)(=O)NCC2CCCO2)cc1)c1cccc(F)c1 (stereo not drawn) the results were RORg inh inconclusive, ELG1 repair inh inconclusive, IL-1B inflam inh 14.2, TDP1 cell CPT inconclusive, TDP1 cell noCPT inconclusive and VP16 counter inconclusive.
Screening O=C(OCn1ncc(Cl)c(Cl)c1=O)c1ccccc1Cl returned RORg inh -89.2%, ELG1 repair inh inconclusive, IL-1B inflam inh -97.4*, TDP1 cell CPT 2.31µM*, TDP1 cell noCPT 4.61µM* and VP16 counter 12.6µM*.
Screening COc1ccc(/C(C)=N/NC(=S)NCc2ccco2)cc1 returned RORg inh 2.82µM*, ELG1 repair inh -28.0%, IL-1B inflam inh -25.8, TDP1 cell CPT 2.91µM*, TDP1 cell noCPT 1.46µM* and VP16 counter 5.62µM*.
